Results on 25 compounds are retold here after PubChem BioAssay (EPA / NIEHS).

The source made the active and inactive calls. Rule for the calls: active = hit-call score of the fitted dose curve at least 0.9, where 1 is the maximum; inactive = score below 0.9.

Experiment [1] is described as follows: ATG_PXRE_CIS: Attagene CIS-FACTORIAL HepG2 Assay for human Pregnane X Receptor Element (PXRE) (AID 2282957). Particulars: HepG2 Attagene CIS-FACTORIAL PXRE reporter, mRNA; actives raise or lower the signal. In a few lines: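 HepG2 cells transiently transfected with cis-element-driven multiplexed reporter units; after 24 h chemical exposure, reporter mRNA measured by RT-PCR, 6-FAM labelling, HpaI digestion and capillary electrophoresis. Bidirectional fitting relative to DMSO.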

A short description of experiment [2]: ATG_PPRE_CIS: Attagene CIS-FACTORIAL HepG2 Assay for human Peroxisome Proliferator-activated Response Element (PPRE) (AID 2282958). Conditions: HepG2 PPRE cis-element reporter, Attagene transcription factor profiling; actives raise or lower the signal. Put shortly: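 Measured endpoint: PPRE-controlled reporter mRNA, detected by RT-PCR and capillary electrophoresis fluorescence, from transiently transfected HepG2 cells 24 h after dosing. Curves fitted in both directions using DMSO baseline.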

Experiment [3] can be described thus: ATG_RORE_CIS: Attagene CIS-FACTORIAL HepG2 Assay for human RAR-related Orphan Receptor Element (RORE) (AID 2282959). Conditions: HepG2 Attagene cis-factorial RORE reporter, mRNA; actives raise or lower the signal. In a few lines:
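Transiently transfected HepG2 reporter cells were treated 24 h. Reporter transcripts were detected by RT-PCR and capillary electrophoresis, with bidirectional fitting against DMSO.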

A short description of experiment [4]: ATG_Sox_CIS: Attagene CIS-FACTORIAL HepG2 Assay for human SRY-box transcription factor (SOX) (AID 2282960). Particulars: HepG2 Attagene cis-factorial SOX reporter, mRNA; actives raise or lower the signal. In a few lines: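 Gain- or loss-of-signal endpoint, fitted bidirectionally with DMSO as negative control. Based on reporter mRNA from transfected HepG2 cells harvested 24 h post-treatment and quantified via RT-PCR and capillary electrophoresis.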

The target in experiment [5] is Transcription factor Sp1 (Homo sapiens) (UniProt P08047). Description: ATG_Sp1_CIS: Attagene CIS-FACTORIAL HepG2 Assay for human Specificity Protein 1 (Sp1) (AID 2282961). Particulars: HepG2 Sp1 cis-reporter transcription, actives raise or lower the signal. Put shortly: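 Endpoint reflects endogenous Sp1 transcriptional activity, not an exogenous fusion protein: HepG2 cells with transfected cis-regulated reporters, 24 h dosing, RT-PCR/capillary electrophoresis mRNA read-out, DMSO-normalised bidirectional fit.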

The nature of experiment [6]: ATG_SREBP_CIS: Attagene CIS-FACTORIAL HepG2 Assay for human Sterol Regulatory Element Binding (SREBP) (AID 2282962). Particulars: HepG2 Attagene cis-factorial SREBP reporter, mRNA; actives raise or lower the signal. In a few lines:
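HepG2 cells transiently transfected with multiplexed cis-element reporter units report endogenous transcription factor activity. After 24 h of chemical exposure, reporter mRNA was quantified by RT-PCR, 6-FAM labelling, HpaI digestion and capillary electrophoresis; bidirectional fits used DMSO as baseline.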

Experiment [7] has as its target Signal transducer and activator of transcription 3 (Homo sapiens) (UniProt P40763). Kind of experiment: ATG_STAT3_CIS: Attagene CIS-FACTORIAL HepG2 Assay for human Signal Transducer and Activator of Transcription 3 (STAT3) (AID 2282963). Particulars: HepG2, Attagene cis-factorial STAT3 reporter transcription; actives raise or lower the signal. In a few lines:
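HepG2 cells transiently transfected with cis-element-driven multiple reporter transcription units; after 24 h chemical exposure, reporter mRNA measured by RT-PCR, 6-FAM primer-extension labelling, HpaI digestion and capillary electrophoresis. Bidirectional fitting versus DMSO baseline.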

A short description of experiment [8]: ATG_TA_CIS: Attagene CIS-FACTORIAL HepG2 Assay for human TA Basal Promoter (AID 2282964). Particulars: HepG2 Attagene CIS-factorial TA basal promoter reporter; actives raise or lower the signal. Put shortly: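 Background-control readout: TA basal promoter reporter mRNA, fitted in both directions relative to DMSO. Measured by RT-PCR and capillary electrophoresis 24 hours after treating HepG2 human liver cells transiently carrying multiplexed cis-regulated reporter constructs.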

Experiment [9] in a line: ATG_TCF_b_cat_CIS: Attagene CIS-FACTORIAL HepG2 Assay for human T-Cell-Factor with beta-catenin (TCF/b-cat) (AID 2282965). Conditions: HepG2 TCF/beta-catenin cis-reporter transcription, actives raise or lower the signal. In a few lines: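 In this cis-format system, transfected HepG2 cells report endogenous transcription factor activity. Readout after 24 h exposure is reporter transcript abundance from RT-PCR and capillary electrophoresis, analysed for gain or loss of signal versus DMSO.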

A short description of experiment [10]: ATG_TAL_CIS: Attagene CIS-FACTORIAL HepG2 Assay for human TAL Basal Promoter (AID 2282966).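 Note: background control endpoint measuring basal TAL promoter reporter mRNA not a specific factor.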 Particulars: HepG2 Attagene cis-factorial TAL promoter reporter; actives raise or lower the signal. In a few lines: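 HepG2 cells transiently transfected with multiplexed cis-promoter reporter units, dosed 24 h. Reporter mRNA quantified by RT-PCR, 6-FAM labelling, HpaI digestion and capillary electrophoresis; TAL basal promoter serves as background control, fitted bidirectionally versus DMSO.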

Chain of Transcription factor Sp1 (Homo sapiens) (P08047 whole entry, looked up, the tested form may be a part): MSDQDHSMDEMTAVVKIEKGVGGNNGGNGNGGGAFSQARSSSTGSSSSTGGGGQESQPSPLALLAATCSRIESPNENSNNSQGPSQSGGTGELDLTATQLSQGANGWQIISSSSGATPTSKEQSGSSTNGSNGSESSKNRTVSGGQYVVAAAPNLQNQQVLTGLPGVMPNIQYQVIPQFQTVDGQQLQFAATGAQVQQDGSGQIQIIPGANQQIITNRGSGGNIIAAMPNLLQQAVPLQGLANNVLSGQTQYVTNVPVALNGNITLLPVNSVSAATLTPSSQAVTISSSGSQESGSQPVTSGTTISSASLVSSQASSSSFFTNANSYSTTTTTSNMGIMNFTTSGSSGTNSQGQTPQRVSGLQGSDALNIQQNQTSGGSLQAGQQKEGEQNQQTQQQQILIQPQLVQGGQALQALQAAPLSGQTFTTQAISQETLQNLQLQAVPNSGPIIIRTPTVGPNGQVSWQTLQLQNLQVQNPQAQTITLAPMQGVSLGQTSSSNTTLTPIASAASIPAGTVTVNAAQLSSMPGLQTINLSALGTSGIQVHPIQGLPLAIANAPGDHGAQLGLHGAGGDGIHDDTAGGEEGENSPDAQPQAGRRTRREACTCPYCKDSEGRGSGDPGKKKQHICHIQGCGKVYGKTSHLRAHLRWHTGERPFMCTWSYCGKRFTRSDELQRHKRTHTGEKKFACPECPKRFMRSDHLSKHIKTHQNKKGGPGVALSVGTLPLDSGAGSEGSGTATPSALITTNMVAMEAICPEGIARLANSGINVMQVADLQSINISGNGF
Chain of Signal transducer and activator of transcription 3 (Homo sapiens) (P40763 whole entry, looked up): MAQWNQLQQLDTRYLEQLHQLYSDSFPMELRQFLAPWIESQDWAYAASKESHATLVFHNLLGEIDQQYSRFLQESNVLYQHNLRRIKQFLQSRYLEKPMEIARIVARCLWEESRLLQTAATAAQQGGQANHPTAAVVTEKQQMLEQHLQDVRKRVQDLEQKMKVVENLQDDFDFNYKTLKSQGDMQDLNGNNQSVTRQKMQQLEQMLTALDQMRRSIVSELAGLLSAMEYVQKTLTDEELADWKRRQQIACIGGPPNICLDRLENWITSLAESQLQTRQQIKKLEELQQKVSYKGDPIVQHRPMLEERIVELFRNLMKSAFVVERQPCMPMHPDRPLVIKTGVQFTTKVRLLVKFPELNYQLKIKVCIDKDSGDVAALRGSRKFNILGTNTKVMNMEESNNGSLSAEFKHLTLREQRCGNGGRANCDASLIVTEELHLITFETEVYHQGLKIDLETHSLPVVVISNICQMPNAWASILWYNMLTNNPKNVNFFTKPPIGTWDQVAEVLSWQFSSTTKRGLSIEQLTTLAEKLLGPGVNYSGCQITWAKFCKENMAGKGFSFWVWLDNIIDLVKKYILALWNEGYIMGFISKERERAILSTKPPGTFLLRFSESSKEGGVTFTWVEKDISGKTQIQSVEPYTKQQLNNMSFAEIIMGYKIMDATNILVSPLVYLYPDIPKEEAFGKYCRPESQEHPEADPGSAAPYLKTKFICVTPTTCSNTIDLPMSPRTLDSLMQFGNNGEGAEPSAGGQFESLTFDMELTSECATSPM

Consider `CCOC(=O)CCc1ccccc1`, for which the compound was classed as inactive in [1], in experiment [2], in experiment [3], in experiment [4], in experiment [5] and in [6]. Also, the compound was classed as inactive in [7], in experiment [8], in experiment [9] and in [10].

Regarding `CS(=O)(=O)c1ccc(C2=C(c3ccccc3)C(=O)OC2)cc1`, the AC50 in experiment [1] is 20.1 µM (active). The compound was classed as inactive in experiment [2], in experiment [3], in experiment [4], in [5], in experiment [6] and in experiment [7]. Besides, the outcome in [8], in experiment [9] and in [10] was inactive.

Turning to `CCN(CCC#N)c1ccc(N=Nc2ccc([N+](=O)[O-])cc2)cc1`, the outcome in experiment [1], in [2], in experiment [3], in experiment [4], in [5] and in [6] was inactive. Moreover, the result in [7], in experiment [8], in experiment [9] and in experiment [10] was inactive.

For `C=CC(=O)OCCC#N`, the AC50 in [1] is 62.5 µM (active); in experiment [4] it was 41.1 µM (active); in experiment [6], 76.4 µM (active). For the same compound, the compound was called inactive in experiment [2], in experiment [3], in experiment [5], in experiment [7], in experiment [8] and in experiment [9]. For the same compound, the result in experiment [10] was inactive.

Take `CCOCCOCCOCC`: the compound was classed as inactive in experiment [1], in experiment [2], in [3], in experiment [4], in experiment [5] and in [6]. Further, the compound was classed as inactive in [7], in experiment [8], in [9] and in experiment [10].

On to `CC(Oc1cc(Cl)ccc1Cl)C(=O)O` (stereo not given), for which the AC50 in experiment [1] was 82.1 µM (active); in experiment [2], 100 µM (active). In addition, the result in experiment [3], in [4], in experiment [5], in [6], in experiment [7] and in [8] was inactive. The outcome in [9] and in [10] was inactive.

Turning to `O=[N+]([O-])c1ccc(O)cc1C(F)(F)F`, the AC50 in experiment [1] is 84.1 µM (active); in experiment [3], 49 µM (active); in experiment [5], 100 µM (active); in [6], 100 µM (active); in experiment [10], 26.8 µM (active). Also, the compound was classed as inactive in experiment [2], in [4], in [7], in experiment [8] and in experiment [9].

For `C#CC(C)N(C)C(=O)Nc1ccc(Cl)cc1` (stereo not given), in [1], the AC50 is 8.86 µM (active). The call in experiment [2], in experiment [3], in experiment [4], in [5], in [6] and in experiment [7] was inactive. The outcome in [8], in [9] and in experiment [10] was inactive.

With `CC(C)CCCCCCCCCCCCCCC(=O)O`, the compound was classed as inactive in experiment [1], in experiment [2], in [3], in [4], in [5] and in [6]. The result in experiment [7], in experiment [8], in experiment [9] and in [10] was inactive.

For the compound `CS(C)=O`, the outcome in experiment [1], in experiment [2], in experiment [3], in [4], in experiment [5] and in experiment [6] was inactive. Further, the compound was classed as inactive in experiment [7], in experiment [8], in experiment [9] and in experiment [10].

`CCCCCC(C)=O`: the compound was called inactive in experiment [1], in experiment [2], in experiment [3], in [4], in experiment [5] and in [6]. The outcome in experiment [7], in experiment [8], in experiment [9] and in experiment [10] was inactive.

As for `c1ccc(CCc2ccccc2)cc1`, the AC50 is 26.1 µM (active) in experiment [1] and 169 µM (active) in [5]. The compound was called inactive in [2], in [3], in experiment [4], in experiment [6], in experiment [7] and in experiment [8]. The compound was called inactive in experiment [9] and in [10].

Take `CCCCCCOCCOCCO`: the call in experiment [1], in experiment [2], in experiment [3], in experiment [4], in experiment [5] and in [6] was inactive. The outcome in experiment [7], in experiment [8], in experiment [9] and in experiment [10] was inactive.

As to `CCC(Cl)C(Cl)C(Cl)CC(Cl)C(Cl)C(C)Cl` (stereo not given), the AC50 in experiment [1] is 0.885 µM (active). Moreover, the result in experiment [2], in experiment [3], in [4], in experiment [5], in [6] and in experiment [7] was inactive. Moreover, the call in [8], in experiment [9] and in experiment [10] was inactive.

As to `COc1cc(C(C)C)ccc1C`, the outcome in [1], in [2], in experiment [3], in [4], in experiment [5] and in experiment [6] was inactive. The call in experiment [7], in experiment [8], in experiment [9] and in experiment [10] was inactive.

Turning to `CCC1CCCCC1`, the outcome in experiment [1], in [2], in [3], in experiment [4], in experiment [5] and in [6] was inactive. Further, the call in [7], in experiment [8], in experiment [9] and in [10] was inactive.

For `CCCCC1(COC(=O)CCC(=O)O)C(=O)N(c2ccccc2)N(c2ccccc2)C1=O`, the AC50 in experiment [1] was 19.5 µM (active). Moreover, the compound was called inactive in [2], in experiment [3], in [4], in experiment [5], in experiment [6] and in [7]. In addition, the compound was called inactive in experiment [8], in experiment [9] and in [10].

`CC/C=C\CC/C=C/CO`: the AC50 in [1] was 27.3 µM (active). In addition, the call in [2], in experiment [3], in experiment [4], in [5], in experiment [6] and in [7] was inactive. For the same compound, the compound was called inactive in experiment [8], in [9] and in experiment [10].

As for `CN(C)CCOc1ccc(/C(=C(/CCCl)c2ccccc2)c2ccccc2)cc1`, the AC50 in experiment [1] is 1.18 µM (active). Further, the result in experiment [2], in [3], in experiment [4], in experiment [5], in experiment [6] and in [7] was inactive. Moreover, the outcome in experiment [8], in experiment [9] and in [10] was inactive.

Turning to `CC(C)(C)OC(=O)c1ccc(O)cc1`, the outcome in experiment [1], in [4], in [5], in [6], in experiment [7] and in experiment [8] was inactive. For the same compound, the call in experiment [9] and in experiment [10] was inactive. Moreover, the AC50 is 87.7 µM (active) in experiment [2] and 72.5 µM (active) in experiment [3].

For the compound `O=C(CS)OCCOC(=O)CS`, the AC50 in experiment [1] is 37.8 µM (active); in [2], 19.7 µM (active); in [10], 62.2 µM (active). Further, the compound was classed as inactive in experiment [3], in [4], in experiment [5], in experiment [6], in experiment [7] and in [8]. In experiment [9], the compound was classed as inactive.

For `Cc1c(C2(c3cc(Br)c(O)c(Br)c3C)OS(=O)(=O)c3ccccc32)cc(Br)c(O)c1Br`, the AC50 in [1] is 11 µM (active). The compound was called inactive in experiment [2], in experiment [3], in experiment [4], in experiment [5], in experiment [6] and in experiment [7]. Besides, the compound was called inactive in experiment [8], in experiment [9] and in experiment [10].

Consider `N#Cc1ccc(CC(=O)c2cccc(C(F)(F)F)c2)cc1`, for which the AC50 in experiment [1] is 5.18 µM (active). For the same compound, the call in experiment [2], in experiment [3], in experiment [4], in experiment [5], in experiment [6] and in experiment [7] was inactive. Further, the outcome in experiment [8], in experiment [9] and in experiment [10] was inactive.

With `CC(=O)NCCO`, the outcome in experiment [1], in [2], in experiment [3], in experiment [4], in experiment [5] and in [6] was inactive. For the same compound, the compound was classed as inactive in [7], in experiment [8], in experiment [9] and in [10].

Consider `CN(C)CCOC(C)(c1ccccc1)c1ccccn1` (stereo not given), for which, in experiment [1], the AC50 is 100 µM (active). For the same compound, the call in experiment [2], in experiment [3], in experiment [4], in experiment [5], in [6] and in [7] was inactive. Besides, the compound was called inactive in experiment [8], in experiment [9] and in [10].

Broadly, the AC50 is the midpoint of the concentration-response curve, whichever way the signal moves.
